# Experimental data taken from PubChem BioAssay (NCI).
# This is part of a sample that, as a whole, favours compounds with a hit. Of some 79,000 tested, about 15% had one in any assay. Unmarked numbers belong to inactive results. The source made the active and inactive calls. Cut-off read from the data, not from the text of the source: active = growth inhibition above about 70%; inactive = the rest.
# What was measured:
# [1] = NCI Yeast Anticancer Drug Screen. Data for the rad50 strain (AID 155);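 note: 0% = growth of vehicle-only cultures of the same strain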; details: S. cerevisiae rad50 strain growth inhibition, hits give high values
# How it was run: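 DNA repair mutant yeast, compound exposure, growth read-out; inhibition is taken relative to vehicle.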
# [2] = NCI Yeast Anticancer Drug Screen. Data for the mec2-1 strain (AID 157); details: S. cerevisiae mec2-1 strain, hits give high values
# How it was run: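 Growth inhibition is read against vehicle-treated controls after compound exposure of the mec2-1 yeast strain, which is defective in DNA damage repair or cell cycle control.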
# [3] = NCI Yeast Anticancer Drug Screen. Data for the sgs1 mgt1 strain (AID 161);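 note: 0% = growth of cultures given vehicle only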; details: S. cerevisiae sgs1 mgt1 strain, hits give high values
# How it was run: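 Compounds are added to genetically altered yeast, and growth is compared with cultures given vehicle alone to give percent inhibition.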
# [4] = NCI Yeast Anticancer Drug Screen. Data for the cln2 rad14 strain (AID 165);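 note: 0% = growth equal to vehicle treated cultures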; details: S. cerevisiae cln2 rad14 strain, hits give high values
# How it was run: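 Growth inhibition, relative to vehicle-treated controls, is the read-out. The test organism is a yeast strain with defined genetic alterations, cln2 rad14.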
# [5] = NCI Yeast Anticancer Drug Screen. Data for the bub3 strain (AID 167); details: S. cerevisiae bub3 mutant strain, hits give high values
# How it was run: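 In this screen, a yeast mutant lacking normal mitotic checkpoint function is challenged with compound. Relative growth versus vehicle gives the inhibition value.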
# [6] = NCI Yeast Anticancer Drug Screen. Data for the mlh1 rad18 strain (AID 175); details: S. cerevisiae mlh1 rad18 strain growth inhibition, hits give high values
# How it was run: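 Cells of a genetically altered yeast strain, deficient in DNA damage repair, were treated with compound. Their growth was then compared with that of vehicle-treated cultures to give inhibition.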
# [7] = at 5.0 µM (retest, dose inferred, filed as 0.5)
# [8] = at 50.0 µM (retest, dose inferred, filed as 5.0)
SMILES,"growth inhibition [1, 7]","growth inhibition [1, 8]",growth inhibition ([1]; at 50.0 µM),"growth inhibition [2, 7]","growth inhibition [2, 8]",growth inhibition ([2]; at 50.0 µM),"growth inhibition [3, 7]","growth inhibition [3, 8]",growth inhibition ([3]; at 50.0 µM),"growth inhibition [4, 7]","growth inhibition [4, 8]",growth inhibition ([4]; at 50.0 µM),"growth inhibition [5, 7]","growth inhibition [5, 8]",growth inhibition ([5]; at 50.0 µM),"growth inhibition [6, 7]","growth inhibition [6, 8]",growth inhibition ([6]; at 50.0 µM)
CCN(C(C)=O)c1cnc(/C=N/NC(N)=S)c2ccccc12,13%,47%,66.6%,11%,47%,76.9% (active),18%,71% (active),28.9%,-13%,57%,61.3%,21%,71% (active),60.4%,11%,57%,31.5%
CCc1nc(N)nc(N)c1-c1ccc(NCCCCCCCCCCCCN)c([N+](=O)[O-])c1,-18%,99% (active),94.2% (active),-11%,99% (active),99.2% (active),-1%,99% (active),40.4%,-24%,98% (active),87% (active),-5%,99% (active),98.5% (active),-19%,99% (active),98.7% (active)
COC(=O)CCC(=O)NCCc1ccc2c([nH]c3ccccc32)c1C,12%,5%,55.6%,5%,-1%,59.7%,4%,11%,71.2% (active),5%,-7%,93% (active),5%,4%,63.5%,3%,-2%,91% (active)
CN(C)CCCN=c1c2ccccc2n(O)c2ccccc12,-8%,-6%,-27.9%,-16%,-19%,-6.95%,-16%,-3%,-32.5%,22%,20%,24.7%,-4%,-20%,-9.35%,-20%,-16%,8.3%
COC(=O)c1nnn(-c2cc(Cl)ccc2Cl)c1C(=O)c1ccc(Cl)c(Cl)c1,12%,98% (active),98.8% (active),4%,98% (active),96.8% (active),14%,98% (active),99% (active),6%,97% (active),95.5% (active),18%,99% (active),95.3% (active),17%,99% (active),99% (active)
Oc1cc(F)cc2cccnc12,43%,92% (active),92.3% (active),46%,91% (active),94.3% (active),99% (active),99% (active),94.1% (active),88% (active),100% (active),92.5% (active),100% (active),100% (active),93.3% (active),42%,99% (active),91.3% (active)
O=C(O)/C(Cl)=C(/Cl)C(=O)Nc1cccc(Cl)c1,45%,98% (active),90.9% (active),50%,100% (active),86.2% (active),42%,100% (active),88.6% (active),32%,99% (active),89.1% (active),63%,99% (active),89.9% (active),50%,99% (active),92.4% (active)
C=C(CN(C)C)C(=O)c1ccc(OC2OC(COC(C)=O)C(OC(C)=O)C(OC(C)=O)C2OC(C)=O)cc1 (configuration not stated),-1%,2%,-5.65%,0%,5%,-18.4%,3%,-43%,-8.8%,7%,2%,10.4%,15%,4%,-3.75%,5%,2%,-18.9%
C(=C\c1cnnc2ccccc12)/c1ccco1,2%,32%,58.2%,5%,33%,20.4%,6%,39%,29.4%,2%,31%,80.8% (active),-2%,27%,18.8%,2%,40%,39.8%
COc1ccccc1C(=O)[O][Sn]([c]1ccccc1)([c]1ccccc1)[c]1ccccc1,100% (active),99% (active),99.2% (active),100% (active),100% (active),99.3% (active),99% (active),99% (active),99.3% (active),99% (active),99% (active),89.3% (active),100% (active),99% (active),99% (active),99% (active),99% (active),98.7% (active)
O=C(O)C1(Cc2ccc3c(c2)CCC3)Cc2cc3c(cc2C1)CCC3,2%,2%,82.8% (active),-7%,-7%,86.1% (active),-1%,-1%,77.8% (active),-1%,-1%,82% (active),-11%,-11%,82.2% (active),14%,14%,80.1% (active)
COc1ccc(C(CC(=O)c2ccc(C)cc2)Sc2ccccc2N)cc1 (configuration not stated),46%,51%,-9.65%,52%,52%,4.5%,-16%,26%,26.5%,44%,40%,-15.2%,36%,17%,27.5%,35%,50%,8.35%
CC1=CC2OC3CC4OC(=O)/C=C/C=C/C(C(C)O)OCC(=O)C(C)CC(=O)OCC2(CC1)C4(C)C31CO1 (configuration not stated),28%,98% (active),90.8% (active),26%,99% (active),94% (active),31%,98% (active),91.8% (active),72% (active),99% (active),91.3% (active),60%,99% (active),91.8% (active),65%,99% (active),91.3% (active)
CC(O)c1c2c(cc3c1CC1(C3)Cc3cc4c(c(C(C)O)c3C1)CCC4)CCC2 (configuration not stated),-18%,98% (active),71.1% (active),-6%,97% (active),81.4% (active),-34%,97% (active),85.9% (active),1%,97% (active),86.7% (active),-50%,97% (active),87.2% (active),-17%,97% (active),88.3% (active)
O=C1C(CN2CCCC2)C(O)=C(c2ccccc2)N1c1ccccc1 (configuration not stated),5%,4%,52.2%,1%,9%,14.8%,1%,2%,75.5% (active),-3%,1%,18.6%,-6%,1%,30.1%,0%,1%,43.1%
O=CC(I)=C(c1ccccc1)c1ccccc1,21%,21%,88.8% (active),13%,13%,92.3% (active),9%,9%,86.4% (active),4%,4%,89.8% (active),-2%,-2%,89.5% (active),21%,21%,86.3% (active)
CS(=O)(=O)N1C(=O)C2C3CCC(O3)C2C1=O (configuration not stated),-142%,91% (active),73.5% (active),-46%,71% (active),57.7%,-61%,52%,26.4%,-56%,73% (active),19.5%,-74%,64%,40.8%,-145%,75% (active),42.6%
O=C1C=CC(=O)N1c1cccc([N+](=O)[O-])c1,78% (active),99% (active),99.6% (active),95% (active),100% (active),99.7% (active),93% (active),99% (active),99.5% (active),84% (active),99% (active),99.7% (active),99% (active),99% (active),99.3% (active),91% (active),99% (active),99.5% (active)
O=C(N/C(=C\c1ccc(/C=C(\NC(=O)c2ccccc2)c2nc3ccccc3s2)cc1)c1nc2ccccc2s1)c1ccccc1,57%,57%,85.1% (active),32%,32%,87.5% (active),42%,42%,85.6% (active),38%,38%,84.7% (active),60%,60%,85.5% (active),28%,28%,83.8% (active)
